Reference: PubChem BioAssay AID2284358 (EPA ToxCast)
Inconclusive results are not listed. The source made the active and inactive calls. The calls were made as follows: active = hit-call score of the fitted dose curve at least 0.9, where 1 is the maximum; inconclusive = response in the unintended direction; inactive = score below 0.9.

The compounds below were run against zebrafish Retinoid X Receptor beta (RXRb), rxrba (gene 30530) (UniProt Q7SYN5) (assay: ATG_zfRXRb_EcoTox2: Attagene TRANS-FACTORIAL EcoTox-2 HepG2 Assay for zebrafish Retinoid X Receptor beta (RXRb)).
zebrafish Retinoid X Receptor beta (RXRb), rxrba (gene 30530), sequence (Q7SYN5 whole entry, looked up): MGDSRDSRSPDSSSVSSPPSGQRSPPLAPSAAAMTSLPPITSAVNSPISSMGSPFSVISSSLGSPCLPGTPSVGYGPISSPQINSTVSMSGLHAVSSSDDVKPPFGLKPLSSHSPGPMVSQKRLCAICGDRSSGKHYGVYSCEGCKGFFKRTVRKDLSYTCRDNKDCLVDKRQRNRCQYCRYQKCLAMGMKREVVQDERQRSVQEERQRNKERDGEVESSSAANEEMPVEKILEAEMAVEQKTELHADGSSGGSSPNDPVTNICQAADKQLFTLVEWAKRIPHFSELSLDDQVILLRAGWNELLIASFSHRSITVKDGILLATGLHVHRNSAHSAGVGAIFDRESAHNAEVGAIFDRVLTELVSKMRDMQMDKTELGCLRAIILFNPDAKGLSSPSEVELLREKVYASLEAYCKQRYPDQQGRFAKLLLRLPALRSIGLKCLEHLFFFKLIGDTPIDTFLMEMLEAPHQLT
Description: ATG_EcoTox2 is a cell-based, multiplexed assay created by modifying the existing Attagene TRANS-FACTORIAL system to include a panel of nuclear receptors from some or all the following species: human (Homo sapiens), african clawed frog (Xenopus laevis), rainbow trout (Oncorhynchus mykiss), japanese medaka (Oryzias latipes), and zebrafish (Danio rerio). The ECOTOX2-FACTORIAL format uses HepG2, a human liver cell line, with measurements taken at 24 hours after chemical dosing in a 24-well plate. ATG_zfRXRb_EcoTox2 is one of 29 assay components calculated in the ATG_EcoTox2 assay. It is designed to make measurements of mRNA induction, a form of inducible reporter, as detected with fluorescence intensity signals by Reverse transcription polymerase chain reaction (RT-PCR) and Capillary electrophoresis technology.The assay endpoint ATG_zfRXRb_EcoTox2 was analyzed in the positive analysis fitting direction relative to DMSO as the negative control and baseline of activity. Using a type of inducible reporter, measures of mRNA for gain-of-signal activity can be used to understand the reporter gene at the transcription factor-level as they relate to the gene RXRb. Furthermore, this assay endpoint can be referred to as a primary readout, because this assay has produced multiple assay endpoints where this one serves a reporter gene function. […]
Human liver HepG2 cells are transiently transfected with multiple reporter transcription units (MRTUs) in 6-well plates using FuGene 6 reagent (Roche; 3 ml FuGene/1 mg DNA). […] A major difference between the CIS and TRANS system is that in CIS activities of endogenous TFs are measured, whereas the TRANS assay evaluates changes in activities of exogenous, chimeric NR-Gal4 proteins. […] The fragments were purified using Qiaquick PCR columns (Qiagen), analyzed on an ABI 3130xL genetic analyzer (Applied Biosystems) with peak positions identified by using a set of X-rhodamine (ROX)-labeled MapMarker1000 molecular weight standards (BioVentures). […]
In the case of `O=P(Oc1ccccc1)(Oc1ccccc1)Oc1ccccc1`, the outcome is reported as “inactive”. In the case of `O=S(=O)(O)C(F)(F)C(F)(F)C(F)(F)C(F)(F)C(F)(F)C(F)(F)F`, the outcome is reported as “inactive”. `[Cl][Sn]([c]1ccccc1)([c]1ccccc1)[c]1ccccc1` was tested, and the AC50 was 95.2 nM (active).
